According to PubChem BioAssay (NCATS):
A number with no mark means an inactive call. Records with an inconclusive call do not appear. Activity calls are given as the source filed them. Unless noted, the call rests on the fitted dose curve; in most records, active means well fitted curve in either direction with a large enough effect (not every such curve was filed as active); inconclusive means small, poorly fitted or top-dose-only effect, or another doubt; inactive means flat fitted curve, though single readings scatter.

Tests used:
[1] = AP1 Signaling Pathway (AID 357); conditions: ME-180 AP-1-bla reporter, EGF-induced, beta-lactamase ratio, 5 h; at 17.2 µM (top of the series) unless noted; further: on the % scale 0 is the no-effect control and ±100 the full control effect
How it was run: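 AP-1-bla ME-180 cells with beta-lactamase reporter under AP-1 response element, stimulated with EC50 EGF; compounds titrated, 5 hours at 37 degrees Celsius. CCF4 read at 460/530 nm ratio; positive and negative modulators judged by AC50.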

[2] = NFAT Signaling Pathway (AID 444); conditions: Jurkat NFAT-bla M1, carbachol, beta-lactamase ratio, 5 h; at 17.2 µM (top of the series) unless noted;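 further: carbachol stimulus at about its EC50 of 1 µM final; on the % scale 0 is the no-effect control and ±100 the full control effect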
How it was run: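 Jurkat cells with NFAT-driven β-lactamase reporter and co-expressed M1 receptor, stimulated with carbachol (final 1 uM, ~EC50), compound titration, 5 h at 37 °C. CCF4 loaded 1 h at RT; 460/530 nm ratio gave %activity and AC50.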

[3] = Stat Signaling Pathway (AID 446); conditions: ME-180 SIE beta-lactamase reporter, IL-6 stimulated, 5 h; at 17.2 µM (top of the series) unless noted;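 further: ME-180 cervical cancer cells given 40 pM IL-6 alongside compound; SIE-controlled beta-lactamase reporter measured as 460/530 nm FRET emission ratio; on the % scale 0 is the no-effect control and ±100 the full control effect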
How it was run: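 Screening format detects activators and inhibitors alike: ME-180 SIE-bla cells stimulated at 40 pM IL-6 for 5 hrs with compound, then dual-emission beta-lactamase read at 405 nm excitation.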

[4] = target: Glucocorticoid receptor (Homo sapiens) (UniProt P04150); experiment: GR-GFP Redistribution (AID 450;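 active means compounds whose dose series gives a full or clear partial fitted curve of increased nuclear translocation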; further: potency means the concentration at half of the fitted maximal effect)
Chain of Glucocorticoid receptor (Homo sapiens) (P04150 whole entry, looked up, the tested form may be a part): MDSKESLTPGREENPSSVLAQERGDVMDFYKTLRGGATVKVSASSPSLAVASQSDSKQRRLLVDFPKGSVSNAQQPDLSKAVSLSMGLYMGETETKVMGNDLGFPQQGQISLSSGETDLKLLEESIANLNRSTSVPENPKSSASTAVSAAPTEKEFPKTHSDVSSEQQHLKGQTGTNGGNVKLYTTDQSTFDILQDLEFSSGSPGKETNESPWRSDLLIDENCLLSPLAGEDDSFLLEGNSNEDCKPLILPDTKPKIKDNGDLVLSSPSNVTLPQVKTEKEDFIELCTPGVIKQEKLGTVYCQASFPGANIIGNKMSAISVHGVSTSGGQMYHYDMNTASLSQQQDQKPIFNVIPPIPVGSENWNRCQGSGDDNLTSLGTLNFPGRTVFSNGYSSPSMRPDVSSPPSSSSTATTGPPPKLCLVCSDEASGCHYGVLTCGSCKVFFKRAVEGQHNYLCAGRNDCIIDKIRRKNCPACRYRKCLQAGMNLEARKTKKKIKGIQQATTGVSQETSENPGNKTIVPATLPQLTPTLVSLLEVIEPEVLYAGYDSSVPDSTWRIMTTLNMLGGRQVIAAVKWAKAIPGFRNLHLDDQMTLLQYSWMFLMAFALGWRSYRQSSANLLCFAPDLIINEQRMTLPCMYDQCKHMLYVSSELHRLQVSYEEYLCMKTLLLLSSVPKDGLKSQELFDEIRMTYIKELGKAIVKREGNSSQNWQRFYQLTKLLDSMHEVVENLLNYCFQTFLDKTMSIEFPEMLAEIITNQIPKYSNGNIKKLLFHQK

[5] = target: Glucocorticoid receptor (Homo sapiens) (UniProt P04150); experiment: qHTS assay for small molecule agonists of glucocorticoid receptor signaling (AID 588532; active means well fitted curve in the direction sought with a large enough effect in the signal ratio, with a control signal flat; the % refers to the signal ratio;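 further: 100% = dexamethasone at 0.1 µM and 0% = DMSO only wells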); conditions: HeLa MMTV-bla, beta-lactamase ratio, agonist, 18 h; hits give high values; percent of dexamethasone control, DMSO zero
How it was run: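 MMTV-bla HeLa beta-lactamase reporter cells in 1% charcoal/dextran FBS medium, compounds up to 92 uM for 18 h at 37 C, CCF4 readout; normalized to 0.1 uM dexamethasone (100%), EC50 and efficacy from Hill fits.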

[6] = target: Glucocorticoid receptor (Homo sapiens) (UniProt P04150); experiment: qHTS assay for small molecule antagonists of glucocorticoid receptor signaling (AID 588533; active means well fitted inhibition curve with a large enough effect in the signal ratio, with a control signal flat, not every such curve was filed as active; the % refers to the signal ratio;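 further: cells stimulated with 2 nM dexamethasone as agonist; on the % scale 0 is the no-effect control and ±100 the full control effect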)
How it was run: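 Antagonist-mode qHTS: compound titrations added to GRE-bla HeLa cells, then dexamethasone 2 nM final; 18 h, 37 C. CCF4 FRET fluorescence normalized to dexamethasone and DMSO; IC50 from Hill fit.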

[7] = target: Peroxisome proliferator-activated receptor gamma (Homo sapiens) (UniProt P37231); experiment: qHTS assay for small molecule antagonists of peroxisome proliferator-activated receptor gamma signaling (AID 588537; active means well fitted inhibition curve with a large enough effect in the signal ratio, with a control signal flat, not every such curve was filed as active; the % refers to the signal ratio;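 further: reporter cells co-stimulated with 50 nM rosiglitazone agonist during compound treatment; % of control where 0% means no effect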)
Chain of Peroxisome proliferator-activated receptor gamma (Homo sapiens) (P37231 whole entry, looked up): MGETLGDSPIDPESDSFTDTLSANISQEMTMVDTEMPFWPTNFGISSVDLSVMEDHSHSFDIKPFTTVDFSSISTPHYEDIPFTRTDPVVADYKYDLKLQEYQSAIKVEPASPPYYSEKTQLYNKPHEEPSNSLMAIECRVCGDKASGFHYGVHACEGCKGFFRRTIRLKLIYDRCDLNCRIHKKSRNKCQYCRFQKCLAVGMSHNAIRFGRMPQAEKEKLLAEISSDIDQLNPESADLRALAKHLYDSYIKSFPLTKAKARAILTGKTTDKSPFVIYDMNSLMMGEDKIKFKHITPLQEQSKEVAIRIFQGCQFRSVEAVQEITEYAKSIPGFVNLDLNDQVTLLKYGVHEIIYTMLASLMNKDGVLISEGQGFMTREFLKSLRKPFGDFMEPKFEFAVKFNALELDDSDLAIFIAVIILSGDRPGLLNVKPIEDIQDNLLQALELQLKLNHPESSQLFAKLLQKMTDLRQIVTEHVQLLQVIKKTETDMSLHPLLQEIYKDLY
How it was run: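 PPARγ-UAS-bla HEK293 cells (3000/well) in 1% charcoal/dextran-stripped FBS are treated with compound, then stimulated with 50 nM rosiglitazone for 16 h at 37 °C. Read-out is CCF4 β-lactamase fluorescence after 2 h at RT. IC50 comes from Hill fits normalised to rosiglitazone and DMSO.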

[8] = qHTS assay for small molecule agonists of the antioxidant response element (ARE) signaling pathway (AID 651741; active means well fitted activation curve with a large enough effect in the signal ratio; the % refers to the signal ratio; further: potency means the concentration at half of the fitted maximal effect)
How it was run: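 CellSensor ARE-bla HepG2 cells (2,000/well) carrying ARE-driven beta-lactamase, exposed 16 h at 37 C. LiveBLAzer B/G FRET substrate added for 2 h at room temperature; fluorescence intensity read.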

[9] = target: Peroxisome proliferator-activated receptor alpha (Homo sapiens) (UniProt Q07869); experiment: qHTS assay for small molecule agonists of the peroxisome proliferator-activated receptor alpha (PPARalpha) signaling pathway (AID 651778; active means well fitted curve in the direction sought with a large enough effect; an effect the other way counts as inactive or inconclusive; further: % of control where 0% means no effect); conditions: PathHunter PPARalpha complementation, chemiluminescence, 6 h; max response: hits give high values
Chain of Peroxisome proliferator-activated receptor alpha (Homo sapiens) (Q07869 whole entry, looked up, the tested form may be a part): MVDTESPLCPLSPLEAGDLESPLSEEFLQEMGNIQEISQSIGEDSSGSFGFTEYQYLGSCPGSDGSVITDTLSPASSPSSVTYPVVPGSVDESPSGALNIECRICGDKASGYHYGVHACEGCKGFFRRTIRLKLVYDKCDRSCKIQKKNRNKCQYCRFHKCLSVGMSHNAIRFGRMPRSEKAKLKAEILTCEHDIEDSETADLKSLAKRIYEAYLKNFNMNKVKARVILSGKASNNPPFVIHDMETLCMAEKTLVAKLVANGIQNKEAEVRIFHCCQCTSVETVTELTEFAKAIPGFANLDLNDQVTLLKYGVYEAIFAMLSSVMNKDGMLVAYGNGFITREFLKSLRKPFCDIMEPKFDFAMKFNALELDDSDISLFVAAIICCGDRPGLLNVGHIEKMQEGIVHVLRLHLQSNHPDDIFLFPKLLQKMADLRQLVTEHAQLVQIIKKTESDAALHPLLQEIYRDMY
How it was run: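 Enzyme-fragment complementation assay in which ligand-bound PPARalpha translocates and forms an active enzyme that generates chemiluminescence. Cells were plated overnight, exposed to compound for 6 hr at 37 C, and then given detection reagent for 60 min at room temperature.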

[10] = qHTS assay for small molecule agonists of the antioxidant response element (ARE) signaling pathway measured by Nrf2-dependant transcriptional activity - cell viability counter screen (AID 720653; active means well fitted curve in the direction sought with a large enough effect in the repeat runs; an effect the other way counts as inactive or inconclusive; further: on the % scale 0 is the no-effect control and ±100 the full control effect); conditions: ARE-bla HepG2 viability, CellTiter-Glo ATP luminescence, 16 h; max response: hits give low values
How it was run: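 ARE-bla HepG2 cells treated with compounds for 16 h at 37C; this counter screen measures viability as intracellular ATP by CellTiter-Glo luminescence after 30 min at room temperature.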

[11] = qHTS assay for cell viability of HEK293 cells (AID 743288; active means well fitted curve in the direction sought with a large enough effect; an effect the other way counts as inactive or inconclusive; further: on the % scale 0 is the no-effect control and ±100 the full control effect; nearly all actives have a fitted effect of over 50% in size); conditions: ATP luminescence (CellTiter-Glo), 18 h; max response: hits give low values
How it was run: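 Parental HEK293 cells, 2,000 per well, preincubated at least 5 h at 37 C, then exposed to compounds in DMSO for 18 h at 37 C. Viability by CellTiter-Glo ATP luminescence after 30 min at room temperature.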

[12] = qHTS assay for cell viability of the p53RE-bla HCT-116 cell line (AID 743292; active means well fitted curve in the direction sought with a large enough effect; an effect the other way counts as inactive or inconclusive; further: on the % scale 0 is the no-effect control and ±100 the full control effect; nearly all actives have a fitted effect of over 55% in size)
How it was run: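 After plating at 4,000 cells per well and a 5 h rest at 37 C, HCT-116 cells carrying p53RE-bla received test chemicals in DMSO. Sixteen hours later at 37 C, CellTiter-Glo was added and luminescence recorded following 30 min at room temperature.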

[13] = target: Nuclear receptor subfamily 1 group I member 2 (Rattus norvegicus) (UniProt Q9R1A7); experiment: qHTS assay for small molecule activators of the rat pregnane X receptor (rPXR) signaling pathway (AID 651751; call rule not given here; further: 0% is about no effect); conditions: rPXR reporter cells, luciferase (One-Glo), 24 h
Chain of Nuclear receptor subfamily 1 group I member 2 (Rattus norvegicus) (Q9R1A7 whole entry, looked up): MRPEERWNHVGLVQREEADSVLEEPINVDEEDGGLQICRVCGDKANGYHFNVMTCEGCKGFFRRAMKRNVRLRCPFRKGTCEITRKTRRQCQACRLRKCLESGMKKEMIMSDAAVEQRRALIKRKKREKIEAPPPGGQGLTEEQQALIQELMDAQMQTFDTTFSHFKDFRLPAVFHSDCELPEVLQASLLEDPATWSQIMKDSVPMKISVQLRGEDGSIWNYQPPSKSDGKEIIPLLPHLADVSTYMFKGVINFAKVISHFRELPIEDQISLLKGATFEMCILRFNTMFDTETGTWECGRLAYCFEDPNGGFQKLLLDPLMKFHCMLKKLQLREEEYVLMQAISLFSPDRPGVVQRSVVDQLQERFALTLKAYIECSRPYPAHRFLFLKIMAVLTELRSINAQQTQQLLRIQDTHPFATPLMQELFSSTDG

[14] = target: Glucocorticoid receptor (Homo sapiens) (UniProt P04150); experiment: GR-EFC Redistribution (AID 451; calls by dose curve; further: potency means the concentration at half of the fitted maximal effect); conditions: CHO-K1 GR-EFC translocation, beta-gal luminescence, 2 h
How it was run: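 CHO-K1 cells expressing nuclear EA and GR-ED fragments of b-gal; compounds titrated up to 46 uM final, 2 h at 37 C. GR nuclear translocation read as complemented b-gal luminescence after 1 h RT detection.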

[15] = target: Mitogen-activated protein kinase 10 (Mus musculus) (UniProt Q61831); experiment: JNK3 AlphaScreen Assay (AID 530)
How it was run: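 Pre-activated (IL-1β/TNFα) JNK3 in HepG2 lysates phosphorylates biotin-GST-cJun(1-79), 10 uM ATP; anti-phospho-cJun(Ser73) AlphaScreen read at room temperature, pH 7.6 Tris buffer. Compounds pre-incubated 15 min as titrations.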

[16] = target: 3',5'-cyclic-AMP phosphodiesterase 4B (Homo sapiens) (UniProt Q07343); experiment: qHTS Assay for Inhibitors of PDE-IV (AID 607; active means well fitted activation curve with a large enough effect in the main read-out, with a control signal flat, not every such curve was filed as active; further: % of control where 0% means no effect)
Chain of 3',5'-cyclic-AMP phosphodiesterase 4B (Homo sapiens) (Q07343 whole entry, looked up): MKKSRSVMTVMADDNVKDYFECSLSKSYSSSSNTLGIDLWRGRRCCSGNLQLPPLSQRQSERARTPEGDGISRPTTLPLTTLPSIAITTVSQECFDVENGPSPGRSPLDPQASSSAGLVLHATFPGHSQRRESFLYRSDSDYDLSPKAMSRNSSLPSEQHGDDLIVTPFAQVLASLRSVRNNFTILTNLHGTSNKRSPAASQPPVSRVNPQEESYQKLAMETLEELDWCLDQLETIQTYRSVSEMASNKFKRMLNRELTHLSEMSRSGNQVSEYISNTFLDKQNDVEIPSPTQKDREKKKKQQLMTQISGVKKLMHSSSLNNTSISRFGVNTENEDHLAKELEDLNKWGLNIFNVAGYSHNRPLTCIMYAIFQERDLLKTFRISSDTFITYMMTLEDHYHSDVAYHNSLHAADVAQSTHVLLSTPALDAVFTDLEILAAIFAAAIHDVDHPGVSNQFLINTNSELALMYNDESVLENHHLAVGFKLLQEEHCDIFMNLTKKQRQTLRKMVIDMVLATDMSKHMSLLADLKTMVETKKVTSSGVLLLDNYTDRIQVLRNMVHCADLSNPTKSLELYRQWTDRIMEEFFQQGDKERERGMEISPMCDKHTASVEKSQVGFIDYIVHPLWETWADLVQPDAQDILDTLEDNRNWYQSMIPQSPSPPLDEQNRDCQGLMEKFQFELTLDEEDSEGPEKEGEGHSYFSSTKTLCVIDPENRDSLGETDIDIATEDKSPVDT
How it was run: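 The readout is membrane depolarisation from a cAMP-sensing CNG channel, detected with a potential dye at ex 535/em 590. Cells were HEK293-derived (endogenous PDE-IV) at 1000 cells/well, titrated up to 22.9 uM final.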

[17] = target: Ubiquitin carboxyl-terminal hydrolase 1 (Homo sapiens) (UniProt O94782); experiment: Inhibitors of USP1/UAF1: Pilot qHTS (AID 504865; active means well fitted curve in the direction sought with a large enough effect; an effect the other way counts as inactive or inconclusive;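 further: rhodamine fluorescence freed from ubiquitin-rhodamine substrate followed over time; top concentration of the series differs between compounds; on the % scale 0 is the no-effect control and ±100 the full control effect; nearly all actives have a fitted effect of over 35% in size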)
Chain of Ubiquitin carboxyl-terminal hydrolase 1 (Homo sapiens) (O94782 whole entry, looked up): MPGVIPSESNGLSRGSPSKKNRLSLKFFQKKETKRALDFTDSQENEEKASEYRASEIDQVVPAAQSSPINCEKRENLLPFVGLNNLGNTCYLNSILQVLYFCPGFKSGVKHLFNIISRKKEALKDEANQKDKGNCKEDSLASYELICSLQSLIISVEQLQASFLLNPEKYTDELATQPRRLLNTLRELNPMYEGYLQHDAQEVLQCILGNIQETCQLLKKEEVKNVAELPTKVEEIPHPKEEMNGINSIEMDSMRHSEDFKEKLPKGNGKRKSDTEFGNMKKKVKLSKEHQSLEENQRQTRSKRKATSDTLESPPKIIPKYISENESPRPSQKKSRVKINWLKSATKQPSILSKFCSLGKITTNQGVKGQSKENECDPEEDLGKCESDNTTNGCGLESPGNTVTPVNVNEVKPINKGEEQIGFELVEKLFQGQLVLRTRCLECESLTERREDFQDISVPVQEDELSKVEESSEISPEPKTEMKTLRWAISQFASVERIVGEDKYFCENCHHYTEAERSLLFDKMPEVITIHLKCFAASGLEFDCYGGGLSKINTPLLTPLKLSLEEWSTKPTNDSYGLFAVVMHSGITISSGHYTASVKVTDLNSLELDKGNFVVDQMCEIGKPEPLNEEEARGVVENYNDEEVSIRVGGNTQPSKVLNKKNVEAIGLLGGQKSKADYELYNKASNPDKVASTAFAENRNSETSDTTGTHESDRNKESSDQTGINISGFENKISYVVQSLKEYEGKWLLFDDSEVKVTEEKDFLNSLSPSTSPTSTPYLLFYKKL
How it was run: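 USP1/UAF1 complex at 1 nM preincubated 15 min at room temperature with compound, then Ub-Rho substrate added at 150 nM final. Fluorescence (480/540 nm) read kinetically in 50 mM HEPES pH 7.8, 0.5 mM EDTA, 1 mM TCEP, 0.1 mg/ml BSA, 0.01% Tween-20.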

O=c1oc2cc(O)ccc2c2oc3cc(O)ccc3c12
activity change, negative = inhibition [1]: 5.61%
activity change, negative = inhibition [2]: 3.33%
activity, negative = inhibition [3]: -5.07%
Potency [4]: > 20.6 µM
activation [5]: -5.79%
Potency [6]: inactive
Potency [7]: inactive
Potency [8]: 54.5 µM (active)
max response [9]: -1.88%
max response [10]: -3.33%
max response [11]: -9.05%
Potency [12]: inactive
max response [13]: 3.73%

CN(C)C(=O)c1ccc(-c2ccc3ncnc(NC4CC4)c3c2)cc1
activity change, negative = inhibition [1]: -22.9% [at 7.69 µM]
activity change, negative = inhibition [2]: 12.3% [at 7.69 µM]
activity, negative = inhibition [3]: -3.61% [at 7.69 µM]
Potency [4]: > 46 µM
Potency [14]: > 46 µM
Potency [15]: inactive
Potency [16]: inactive
Potency [17]: inactive

COc1cc(C)cc2c(-c3c(O)cc(O)c4c3C[C@H](C)N[C@@H]4C)cc(-c3cc(-c4c(O)cc(O)c5c4C[C@H](C)N[C@@H]5C)c4cc(C)cc(OC)c4c3O)c(O)c12
activity change, negative = inhibition [1]: 6.28% [at 7.69 µM]
activity change, negative = inhibition [2]: 9.14% [at 7.69 µM]
activity, negative = inhibition [3]: 5.82% [at 7.69 µM]
Potency [4]: > 46 µM
activity change, negative = inhibition [15]: -9.73% [at 11.4 µM]
Potency [16]: inactive
